According to PubChem BioAssay (NCATS):
Results filed as inconclusive are left out. Values without a mark were called inactive. Calls of active or inactive are those of the source. The call rests on the fitted dose curve.

Assay: Primary qHTS for inhibitors of MERS-S pseudo-typed particle cell entry (AID 1479149); further: nearly all actives have a fitted effect of over 60% in size
Settings: MERS-S pseudotyped particle entry, luciferase; series mostly up to 57.1 µM; activity change, negative = inhibition: at the top concentration
On the % scale 0 is the no-effect control and ±100 the full control effect.

For `CC(=O)OC(C)OC(=O)C(C)c1ccc(-c2ccccc2)c(F)c1` (stereo unspecified), which “outcome” value is on record?
Its value is “inactive”.

With `COc1cc(C(=O)NS(=O)(=O)c2ccccc2C)ccc1Cc1cn(C)c2ccc(NC(=O)OC3CCCC3)cc12` as the compound, how does the “outcome” value read?
Its value is “inactive”.

Which “outcome” value does the source give for `CO/N=C(/C(=O)N[C@@H]1C(=O)N2C(C(=O)[O-])=C(C[n+]3ccn4ncccc43)CS[C@H]12)c1nsc(N)n1` here?
Its value is “inactive”.

For `NC[C@H]1O[C@H](O[C@H]2[C@H](O)[C@@H](O[C@H]3O[C@H](CO)[C@@H](O)[C@H](N)[C@H]3O)[C@H](N)C[C@@H]2N)[C@H](O)[C@@H](O)[C@@H]1O`, which outcome is on record?
Its outcome is “inactive [at 5.34 µM]”.

With `CC(C)(C)NC[C@H](O)COc1cccc2c1CCCC2=O` as the compound, how does the “outcome” value read?
The value was “inactive”.

For `CCN1C(=O)NC(c2ccccc2)C1=O` (stereo unspecified), which “outcome” value is on record?
The value was “inactive”.

Which “activity change, negative = inhibition” value does the source give for `CC(=O)Oc1cc(C(C)C)c(OCCN(C)C)cc1C` here?
Its value is -8.13%.

Which “activity change, negative = inhibition” value does the source give for `c1ccc2sc(SN3CCOCC3)nc2c1` here?
Its value is -58.8%.

With `CNC[C@H](O)c1cccc(O)c1` as the compound, how does the “outcome” value read?
The value was “inactive”.

Which “activity change, negative = inhibition” value does the source give for `Cc1ccc(C(=O)C(C)CN2CCCCC2)cc1` (stereo unspecified) here?
The value was 2.06%.

With `CC(N=C(NC#N)Nc1ccncc1)C(C)(C)C` (stereo unspecified) as the compound, how does the “activity change, negative = inhibition” value read?
Its value is -5.65%.

Which “outcome” value does the source give for `CC12CCC(CC1)C(C)(C)O2` here?
The value was “inactive”.

Which “activity change, negative = inhibition” value does the source give for `O=C(O)CCCCC1CCSS1` (stereo unspecified) here?
Its value is -5.87%.

With `Cc1c(C(=O)O)c(O)cc2c1C(=O)c1c(O)c([C@@H]3O[C@H](CO)[C@@H](O)[C@H](O)[C@H]3O)c(O)c(O)c1C2=O` as the compound, how does the “outcome” value read?
Its value is “inactive”.

With `COC(=O)c1ccc(O)cc1` as the compound, how does the “outcome” value read?
The value was “inactive”.

Which “activity change, negative = inhibition” value does the source give for `OCc1ccc(Cl)cc1Cl` here?
Its value is 0.323%.

Assay: Primary qHTS for Vero E6 cytotoxicity: counterscreen for inhibitors of SARS-S pseudo-typed particle cell entry (AID 1479150); further: potency means the concentration at half of the fitted maximal effect
Settings: cell viability; series mostly up to 57.1 µM; activity change, negative = cytotoxicity: at the top concentration

With `CC(C(=O)O)c1cccc(Oc2ccccc2)c1` (stereo unspecified) as the compound, how does the “activity change, negative = cytotoxicity” value read?
Its value is 0.213%.

For `O=C(OOC(=O)c1ccccc1)c1ccccc1`, which “outcome” value is on record?
Its value is “inactive”.

Which “activity change, negative = cytotoxicity” value does the source give for `CCCCN(CCCC)CCCOC(=O)c1ccc(N)cc1` here?
The value was -11.8%.

For `COc1cc(NS(C)(=O)=O)ccc1Nc1c2ccccc2nc2ccccc12`, which Potency is on record?
Its Potency is 25.1 µM (active).

For `O=C(C1CCCCC1)N1CC(=O)N2CCCc3ccccc3C2C1` (stereo unspecified), which “activity change, negative = cytotoxicity” value is on record?
The value was 2.5%.

With `CC(C)[C@H](N)C(=O)OCC(CO)OCn1cnc2c(=O)[nH]c(N)nc21` (stereo partly specified) as the compound, how does the “outcome” value read?
The value was “inactive”.

Which “activity change, negative = cytotoxicity” value does the source give for `O=C(NCC(O)CO)c1c(I)c(C(=O)NCC(O)CO)c(I)c(N(CCO)C(=O)CO)c1I` (stereo unspecified) here?
Its value is 0.915%.

Which “outcome” value does the source give for `NS(=O)(=O)c1cc(Cl)c(Cl)c(S(N)(=O)=O)c1` here?
Its value is “inactive”.

Which “activity change, negative = cytotoxicity” value does the source give for `C=CC1=C(C(=O)O)N2C(=O)[C@@H](NC(=O)/C(=N\O)c3csc(N)n3)[C@H]2SC1` (stereo in doubt) here?
The value was -8.84%.

For `CN1C[C@@H]2C[C@H]1CN2c1cc2c(cc1F)c(=O)c(C(=O)O)cn2C1CC1`, which “activity change, negative = cytotoxicity” value is on record?
The value was 0.504% [at 26.4 µM].

For `COC(=O)CCCCC(CCSS/C(CCO)=C(\C)N(C=O)Cc1cnc(C)nc1N)SC(C)=O` (stereo unspecified), which “activity change, negative = cytotoxicity” value is on record?
The value was -2.94%.

With `NCc1ccc(S(N)(=O)=O)cc1` as the compound, how does the “activity change, negative = cytotoxicity” value read?
Its value is 4.52%.

For `Cc1cc(O)cc2c1O[C@](C)(CCC[C@H](C)CCC[C@H](C)CCCC(C)C)CC2`, which “activity change, negative = cytotoxicity” value is on record?
The value was -6.8%.

Which “activity change, negative = cytotoxicity” value does the source give for `Cc1ccc(C(C)C)cc2c(C)ccc1-2` here?
The value was 3.39%.

With `COc1ccc(C(=O)NCc2ccc(OCCN(C)C)cc2)cc1OC` as the compound, how does the “activity change, negative = cytotoxicity” value read?
The value was -5.74%.

With `CC1(C)S[C@@H]2[C@H](NC(=O)C(c3ccccc3)S(=O)(=O)O)C(=O)N2[C@H]1C(=O)O` (stereo partly specified) as the compound, how does the “activity change, negative = cytotoxicity” value read?
Its value is -2.14%.

For `O=c1c(-c2ccc(O)cc2)coc2cc(O)cc(O)c12`, which “activity change, negative = cytotoxicity” value is on record?
The value was -16.4%.

For `CC(=O)OC(C)OC(=O)C(C)c1ccc(-c2ccccc2)c(F)c1` (stereo unspecified), which “outcome” value is on record?
Its value is “inactive”.

With `COc1cc(C(=O)NS(=O)(=O)c2ccccc2C)ccc1Cc1cn(C)c2ccc(NC(=O)OC3CCCC3)cc12` as the compound, how does the “activity change, negative = cytotoxicity” value read?
The value was 0.681%.

With `CO/N=C(/C(=O)N[C@@H]1C(=O)N2C(C(=O)[O-])=C(C[n+]3ccn4ncccc43)CS[C@H]12)c1nsc(N)n1` as the compound, how does the “activity change, negative = cytotoxicity” value read?
Its value is 4.29%.

With `NC[C@H]1O[C@H](O[C@H]2[C@H](O)[C@@H](O[C@H]3O[C@H](CO)[C@@H](O)[C@H](N)[C@H]3O)[C@H](N)C[C@@H]2N)[C@H](O)[C@@H](O)[C@@H]1O` as the compound, how does the outcome read?
Its outcome is “inactive [at 5.34 µM]”.

For `CC(C)(C)NC[C@H](O)COc1cccc2c1CCCC2=O`, which “outcome” value is on record?
The value was “inactive”.

For `O=C1CN(/N=C/c2ccc([N+](=O)[O-])o2)C(=O)N1`, which “outcome” value is on record?
Its value is “inactive”.

For `CCN1C(=O)NC(c2ccccc2)C1=O` (stereo unspecified), which “activity change, negative = cytotoxicity” value is on record?
Its value is -7.17%.

Which “activity change, negative = cytotoxicity” value does the source give for `CC(=O)Oc1cc(C(C)C)c(OCCN(C)C)cc1C` here?
The value was 1.63%.

With `c1ccc2sc(SN3CCOCC3)nc2c1` as the compound, how does the “outcome” value read?
The value was “inactive”.

For `CNC[C@H](O)c1cccc(O)c1`, which “activity change, negative = cytotoxicity” value is on record?
The value was 4.41%.

For `Cc1ccc(C(=O)C(C)CN2CCCCC2)cc1` (stereo unspecified), which “outcome” value is on record?
The value was “inactive”.

With `CC(N=C(NC#N)Nc1ccncc1)C(C)(C)C` (stereo unspecified) as the compound, how does the “outcome” value read?
The value was “inactive”.

For `Nc1nc(Cl)nc2c1ncn2[C@@H]1O[C@H](CO)[C@@H](O)[C@@H]1F`, which “activity change, negative = cytotoxicity” value is on record?
Its value is -9.58%.

For `CC12CCC(CC1)C(C)(C)O2`, which “activity change, negative = cytotoxicity” value is on record?
The value was 0.0947%.

With `O=C(O)CCCCC1CCSS1` (stereo unspecified) as the compound, how does the “outcome” value read?
Its value is “inactive”.

For `Cc1c(C(=O)O)c(O)cc2c1C(=O)c1c(O)c([C@@H]3O[C@H](CO)[C@@H](O)[C@H](O)[C@H]3O)c(O)c(O)c1C2=O`, which “activity change, negative = cytotoxicity” value is on record?
The value was -3.41%.

For `COC(=O)c1ccc(O)cc1`, which “outcome” value is on record?
The value was “inactive”.

With `OCc1ccc(Cl)cc1Cl` as the compound, how does the “activity change, negative = cytotoxicity” value read?
Its value is 0.0279%.
